In the supplement of paper PMC7156485:

The molecules below were run on TDF (assay: H1.0 immunofluorescence intensity relative to DMSO (% of DMSO); higher = stronger H1.0 induction, active = 120 or more). Conditions: concentration: 10 µM; 24 h.
Method in brief: (§1)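 H1.0 nuclear intensity or cell number is stated as percent of the plate control, based on the median of replicates, and HCC1569 values were smoothed for positional effects. These came from HCC1569 and TDF cells treated with compounds at 10 µM for 24 h at 37 °C in triplicate, then fixed in 3.7% formaldehyde and stained with a rabbit anti-H1.0 antibody, an AlexaFluor 647 secondary and DAPI.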
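Note: TDF is a line of transformed human dermal fibroblasts of mesenchymal origin.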

H1.0 immunofluorescence intensity, inactive:
CCC(C)C(=O)OC1CC(C)C=C2C=CC(C)C(CCC3CC(O)CC(=O)O3)C21 (configuration not stated) [Lovastatin] 119
CC(=O)OCC(=O)C1(O)CCC2C3CCC4=CC(=O)CCC4(C)C3C(O)CC21C (configuration not stated) [Hydrocortisone 21-acetate] 78
Nc1[nH]nc2nc3ccccc3nc12 [Cdk1/5 Inhibitor] 104

The molecules below were run on HCC1569 (assay: H1.0 immunofluorescence intensity relative to DMSO (% of DMSO); higher = stronger H1.0 induction, active = 140 or more). Conditions: concentration: 10 µM; 24 h.
Method in brief: as §1

H1.0 immunofluorescence intensity, inactive:
CN(C)CCCSc1ccccc1NC(=O)C=Cc1ccccc1 [Cinanserin] 107
COc1cc2c(cc1OC)-c1cc(=Nc3c(C)cc(C)cc3C)n(C)c(=O)n1CC2.Cl [Trequinsin.HCl] 118
NC(N)=NC(=O)c1nc(Cl)c(N2CCCCCC2)nc1N [5-(N,N-hexamethylene)amiloride] 100
COc1ccc(C2CNC(=O)C2)cc1OC1CCCC1 (configuration not stated) [Rolipram] 110
N[C@@H](Cc1ccc(O)c(O)c1)C(=O)O [L-3,4-Dihydroxyphenylalanine] 90
O=c1cc(-c2ccccc2)oc2cc(O)ccc12 [7-Hydroxyflavone] 88.8
O=C(O)[C@H]1C[C@H](C(=O)O)N1 (relative stereo) [trans-Azetidine-2,4-dicarboxylic acid] 90.5
CCOC(=O)C1=C(C)NC(=S)NC1c1cccc(O)c1 (configuration not stated) [Monastrol] 97.1
CCOC(=O)Nc1ccc(NCc2ccc(F)cc2)nc1N.O=C(O)C=CC(=O)O [Flupirtine maleate] 105
CCCCC(C)(O)CC=CC1C(O)CC(=O)C1CCCCCCC(=O)O (configuration not stated) [Misoprostol, free acid] 98.8
O=C(Nc1cccc(Nc2ncc(Br)c(NCCc3cnc[nH]3)n2)c1)N1CCCC1 109
CCCCCCCC(=O)c1c(O)cc(O)cc1CC(=O)OCC [ethyl (3,5-dihydroxy-2-octanoylphenyl)acetate] 121
C[n+]1ccccc1CC(=O)c1ccc(Br)cc1.[I-] [2-[2-(4-bromophenyl)-2-oxoethyl]-1-methylpyridinium iodide] 97.5
CCCC(CCC)C(=O)NO [N-hydroxy-2-propylpentanamide] 80.8
CCCCCCCCCCCCCCCCCCCCCCCC(=O)O [Tetracosanoic acid] 104
CC1(C)CCC2(C(=O)O)CCC3(C)C(=CCC4C5(C)CCC(O)C(C)(C)C5CCC43C)C2C1 (configuration not stated) [Oleanolic acid] 89.8
Cl.c1ccc(CN2CCC3(CCCc4ccccc43)CC2)cc1 [L-687,384 hydrochloride] 103
O=C(Nc1nc2ccccc2n1CCN1CCOCC1)c1cccc([N+](=O)[O-])c1 [IRAK-1/4 Inhibitor] 117
O=c1nc[nH]c2c1ncn2C1CCC(CO)O1 (configuration not stated) [Didanosine] 109
CCC=CCC=CCC=CCCCCCCCCCCCC(=O)O [Docosatrienoic acid] 102
CC1(NC(=O)CBr)CCC(C(C)(C)NCC(O)COc2cccc3[nH]ccc23)CC1 (racemic) 103
O=c1[nH]c(=O)c2nc3ccccc3nc2[nH]1 [Alloxazine] 92.1
CCCCCC(O)C=CC1=C(CC=CCCCC(=O)O)C(=O)CC1 (configuration not stated) [Prostaglandin B2] 97.4
COC(=O)c1c(C)[nH]c(C)c1C(=O)c1ccccc1Cc1ccccc1 129
COc1cc2c(N3CCN(C(=O)Nc4ccc(OC(C)C)cc4)CC3)ncnc2cc1OCCCN1CCCCC1 [Tandutinib] 99.5
Cc1ccc(C(=O)c2cc(O)c(O)c([N+](=O)[O-])c2)cc1 [Tolcapone] 112
CCCc1cc(C(N)=S)ccn1 [Prothionamide] 103
Cc1cc2c(OCC(CNC(C)(C)C)OC(=O)c3ccccc3)cccc2[nH]1 (configuration not stated) [Bopindolol] 103
COc1ccc(C2OCC3C(c4ccc(OC)c(OC)c4)OCC23)cc1OC (configuration not stated) [Eudesmine] 107
CC(C)NCC(O)COc1cccc2ccccc12 (configuration not stated) [Propranolol] 108
S=c1ccss1 [1,2-Dithiole-3-thione] 99.4
CC(C)(C)c1cnc(CSc2cnc(NC(=O)C3CCNCC3)s2)o1 100
CCCCCCCCCCCCCCCCCCCCCC(=O)O [Docosanoic acid] 101
O=c1[nH]c(=O)n([C@H]2C[C@H](O)[C@@H](CO)O2)cc1/C=C/Br [(E)-5-(2-Bromovinyl)-2'-deoxyuridine] 87.7
O=C1CCc2c(ccc3ccccc23)O1 [1,2-dihydro-3H-benzo[f]chromen-3-one] 92.7
CCC(C)C(=O)OC1CC(C)C=C2C=CC(C)C(CCC3CC(O)CC(=O)O3)C21 (configuration not stated) [Lovastatin] 106
CC(=O)OCC(=O)C1(O)CCC2C3CCC4=CC(=O)CCC4(C)C3C(O)CC21C (configuration not stated) [Hydrocortisone 21-acetate] 109
Nc1[nH]nc2nc3ccccc3nc12 [Cdk1/5 Inhibitor] 113

H1.0 immunofluorescence intensity, active:
OC1C=C2CCN3Cc4cc5c(cc4C(C1O)C23)OCO5 (configuration not stated) [Lycorine] 180
